# According to PMC5540273 (PLoS ONE, 2017):
# Values joined by “and” are separate entries in the source; they are usually repeats but may differ in a detail not shown here. Identical values can stand only once. Like-named read-outs stand apart in the source and are kept apart here.
# Legend:
# Conditions in all cases: concentration: 1 μM, replicates: in singlicate, n = 1
# FLT3-autoinhibited = test system: FLT3-autoinhibited
# FLT3 = test system: FLT3
# FLT4 = test system: FLT4
# FRK = test system: FRK
# FYN = test system: FYN
# GAK = test system: GAK
# GCN2(Kin.Dom.2,S808G) = test system: T1, GCN2(Kin.Dom.2,S808G)
# T1 construct: gene EIF2AK4
# GRK1 = test system: GRK1
# GRK2 = test system: T2, GRK2
# T2 construct: gene ADRBK1
# GRK3 = test system: T3, GRK3
# T3 construct: gene ADRBK2
# GRK4 = test system: GRK4
# GRK7 = test system: GRK7
# GSK3A = test system: GSK3A
# GSK3B = test system: GSK3B
# HASPIN = test system: T4, HASPIN
# T4 construct: gene GSG2
# HCK = test system: HCK
# HIPK1 = test system: HIPK1
# HIPK2 = test system: HIPK2
# HIPK3 = test system: HIPK3
# HIPK4 = test system: HIPK4
# 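Further: KINOMEscan kinase panel screen.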
smiles,measurement,setting,value
Cl.Cl.Cl.Fc1ccc(-c2ncn(C3CCNCC3)c2-c2ccnc(Nc3ccccc3)n2)cc1 [SB-238039],%Inh,FLT3-autoinhibited; 1 µM,0% and 18%
same,%Inh,FLT3; 1 µM,4% and 26%
same,%Inh,FLT4; 1 µM,15% and 9%
same,%Inh,FRK; 1 µM,0% and 35%
same,%Inh,FYN; 1 µM,0% and 1%
same,%Inh,GAK; 1 µM,84% and 74%
same,%Inh,"GCN2(Kin.Dom.2,S808G); 1 µM",0% and 27%
same,%Inh,GRK1; 1 µM,32% and 25%
same,%Inh,GRK2; 1 µM,0% and 16%
same,%Inh,GRK3; 1 µM,32% and 0%
same,%Inh,GRK4; 1 µM,8% and 46%
same,%Inh,GRK7; 1 µM,0% and 37%
same,%Inh,GSK3A; 1 µM,57% and 10%
same,%Inh,GSK3B; 1 µM,47% and 17%
same,%Inh,HASPIN; 1 µM,58% and 0%
same,%Inh,HCK; 1 µM,65% and 34%
same,%Inh,HIPK1; 1 µM,29% and 64%
same,%Inh,HIPK2; 1 µM,31% and 30%
same,%Inh,HIPK3; 1 µM,8% and 0%
same,%Inh,HIPK4; 1 µM,17% and 0%
c1ccc(-c2n[nH]cc2-c2ccnc3ccccc23)nc1 [GW271431],%Inh,FLT3-autoinhibited,5%
same,%Inh,FLT3,3%
same,%Inh,FLT4,25%
same,%Inh,FRK,10%
same,%Inh,FYN,43%
same,%Inh,GAK,79%
same,%Inh,"GCN2(Kin.Dom.2,S808G)",3%
same,%Inh,GRK1,0%
same,%Inh,GRK2,0%
same,%Inh,GRK3,34%
same,%Inh,GRK4,0%
same,%Inh,GRK7,23%
same,%Inh,GSK3A,15%
same,%Inh,GSK3B,17%
same,%Inh,HASPIN,10%
same,%Inh,HCK,0%
same,%Inh,HIPK1,15%
same,%Inh,HIPK2,0%
same,%Inh,HIPK3,26%
same,%Inh,HIPK4,0%
NCCNS(=O)(=O)c1ccc(-c2ccnc3[nH]ccc23)cc1 [GSK977617],%Inh,FLT3-autoinhibited; 1 µM,27% and 39%
same,%Inh,FLT3; 1 µM,87% and 73%
same,%Inh,FLT4; 1 µM,48% and 21%
same,%Inh,FRK,0%
same,%Inh,FYN; 1 µM,25% and 16%
same,%Inh,GAK; 1 µM,46% and 19%
same,%Inh,"GCN2(Kin.Dom.2,S808G)",0%
same,%Inh,GRK1; 1 µM,75% and 52%
same,%Inh,GRK2; 1 µM,4% and 0%
same,%Inh,GRK3; 1 µM,12% and 36%
same,%Inh,GRK4; 1 µM,69% and 37%
same,%Inh,GRK7; 1 µM,92.1% and 90.1%
same,%Inh,GSK3A,0%
same,%Inh,GSK3B; 1 µM,0% and 10%
same,%Inh,HASPIN; 1 µM,95.3% and 86%
same,%Inh,HCK,0%
same,%Inh,HIPK1; 1 µM,95.6% and 94.2%
same,%Inh,HIPK2; 1 µM,96% and 89%
same,%Inh,HIPK3; 1 µM,97.4% and 95.9%
same,%Inh,HIPK4; 1 µM,77% and 64%
COc1ccc(Nc2nccc(N3CCC(NC(=O)Nc4cccc(C(C)=O)c4)C3)n2)cc1 (centres unmarked) [GSK1379731],%Inh,FLT3-autoinhibited,0%
same,%Inh,FLT3,34%
same,%Inh,FLT4,4%
same,%Inh,FRK,0%
same,%Inh,FYN,1%
same,%Inh,GAK,0%
same,%Inh,"GCN2(Kin.Dom.2,S808G)",0%
same,%Inh,GRK1,0%
same,%Inh,GRK2,0%
same,%Inh,GRK3,4%
same,%Inh,GRK4,0%
same,%Inh,GRK7,0%
same,%Inh,GSK3A,22%
same,%Inh,GSK3B,7%
same,%Inh,HASPIN,17%
same,%Inh,HCK,0%
same,%Inh,HIPK1,0%
same,%Inh,HIPK2,0%
same,%Inh,HIPK3,1%
same,%Inh,HIPK4,0%
CN1c2ccc(CNc3ccc(F)cc3)cc2-c2c(cnn2C)S1(=O)=O,%Inh,FLT3-autoinhibited,0%
same,%Inh,FLT3,36%
same,%Inh,FLT4,0%
same,%Inh,FRK,1%
same,%Inh,FYN,4%
same,%Inh,GAK,0%
same,%Inh,"GCN2(Kin.Dom.2,S808G)",15%
same,%Inh,GRK1,10%
same,%Inh,GRK2,0%
same,%Inh,GRK3,0%
same,%Inh,GRK4,0%
same,%Inh,GRK7,0%
same,%Inh,GSK3A,22%
same,%Inh,GSK3B,0%
same,%Inh,HASPIN,33%
same,%Inh,HCK,4%
same,%Inh,HIPK1,35%
same,%Inh,HIPK2,0%
same,%Inh,HIPK3,0%
same,%Inh,HIPK4,0%
Cc1nnc(-c2ccc(C)c(-c3ccc(C(=O)Nc4ccc(NS(C)(=O)=O)cc4)cc3)c2)o1 [GW702865],%Inh,FLT3-autoinhibited,0%
same,%Inh,FLT3,0%
same,%Inh,FLT4,8%
same,%Inh,FRK,0%
same,%Inh,FYN,17%
same,%Inh,GAK,0%
same,%Inh,"GCN2(Kin.Dom.2,S808G)",10%
same,%Inh,GRK1,0%
same,%Inh,GRK2,0%
same,%Inh,GRK3,0%
same,%Inh,GRK4,0%
same,%Inh,GRK7,0%
same,%Inh,GSK3A,5%
same,%Inh,GSK3B,0%
same,%Inh,HASPIN,46%
same,%Inh,HCK,0%
same,%Inh,HIPK1,0%
same,%Inh,HIPK2,0%
same,%Inh,HIPK3,12%
same,%Inh,HIPK4,0%
Cc1c(Cn2c(C)nn3c(=O)cc(N4CCOC(C)C4)nc23)cccc1C(F)(F)F (centres unmarked) [GSK2344444],%Inh,FLT3-autoinhibited,3%
same,%Inh,FLT3,0%
same,%Inh,FLT4,11%
same,%Inh,FRK,0%
same,%Inh,FYN,2%
same,%Inh,GAK,0%
same,%Inh,"GCN2(Kin.Dom.2,S808G)",0%
same,%Inh,GRK1,1%
same,%Inh,GRK2,0%
same,%Inh,GRK3,0%
same,%Inh,GRK4,0%
same,%Inh,GRK7,0%
same,%Inh,GSK3A,0%
same,%Inh,GSK3B,10%
same,%Inh,HASPIN,0%
same,%Inh,HCK,0%
same,%Inh,HIPK1,0%
same,%Inh,HIPK2,0%
same,%Inh,HIPK3,7%
same,%Inh,HIPK4,0%
COc1ccc(Nc2ncc(C#N)c(Nc3ccccc3C(N)=O)n2)cc1N1CCN(C)CC1.Cl [GSK1558669],%Inh,FLT3-autoinhibited,99.9%
same,%Inh,FLT3,99.8%
same,%Inh,FLT4,100%
same,%Inh,FRK,83%
same,%Inh,FYN,96.8%
same,%Inh,GAK,98.1%
same,%Inh,"GCN2(Kin.Dom.2,S808G)",100%
same,%Inh,GRK1,55%
same,%Inh,GRK2,35%
same,%Inh,GRK3,0%
same,%Inh,GRK4,96%
same,%Inh,GRK7,46%
same,%Inh,GSK3A,99.8%
same,%Inh,GSK3B,99.8%
same,%Inh,HASPIN,88%
same,%Inh,HCK,98.8%
same,%Inh,HIPK1,100%
same,%Inh,HIPK2,98.8%
same,%Inh,HIPK3,99.8%
same,%Inh,HIPK4,89%
Cc1ccc(NC(=O)c2ccnc(N3CCN(C)CC3)c2)cc1-c1ccc(C(=O)NCC2CC2)cc1 [GW775604],%Inh,FLT3-autoinhibited,0%
same,%Inh,FLT3,0%
same,%Inh,FLT4,0%
same,%Inh,FRK,0%
same,%Inh,FYN,0%
same,%Inh,GAK,0%
same,%Inh,"GCN2(Kin.Dom.2,S808G)",0%
same,%Inh,GRK1,0%
same,%Inh,GRK2,0%
same,%Inh,GRK3,33%
same,%Inh,GRK4,15%
same,%Inh,GRK7,0%
same,%Inh,GSK3A,0%
same,%Inh,GSK3B,0%
same,%Inh,HASPIN,0%
same,%Inh,HCK,9%
same,%Inh,HIPK1,0%
same,%Inh,HIPK2,0%
same,%Inh,HIPK3,0%
same,%Inh,HIPK4,0%
O=c1cc(N2CCOCC2)nc2n(Cc3cccc(Cl)c3Cl)c(C3CC3)nn12 [GSK2358994],%Inh,FLT3-autoinhibited,0%
same,%Inh,FLT3,10%
same,%Inh,FLT4,10%
same,%Inh,FRK,0%
same,%Inh,FYN,6%
same,%Inh,GAK,11%
same,%Inh,"GCN2(Kin.Dom.2,S808G)",0%
same,%Inh,GRK1,0%
same,%Inh,GRK2,0%
same,%Inh,GRK3,0%
same,%Inh,GRK4,0%
same,%Inh,GRK7,0%
same,%Inh,GSK3A,4%
same,%Inh,GSK3B,0%
same,%Inh,HASPIN,0%
same,%Inh,HCK,0%
same,%Inh,HIPK1,16%
same,%Inh,HIPK2,0%
same,%Inh,HIPK3,16%
same,%Inh,HIPK4,0%
